Only a selection was taken, and hits are over-represented in it overall.
Lassa entry inh: qHTS for Inhibitors of binding or entry into cells for Lassa Virus | Lassa virus pseudotype entry inhibition, cell reporter | Potency, µM (highest dose often 37.9 µM), most hits filed as inhibitors | actives 1.2% (n = 300,000) | AID 540256, 2011; calls by dose curve; tested in HEK293 cells; also: nearly all actives have a fitted effect of over 50% in size
MARV entry inh: qHTS for inhibitors of binding or entry into cells for Marburg Virus. Marburg virus pseudotyped entry inhibition, cell reporter. Potency, µM (top dose mostly 37.8 µM), usual class: inhibitors. actives 1.8% (n = 300,000). AID 540276, 2011; calls by dose curve; tested in HEK293 cells
AMA1-RON2 inh: qHTS for Inhibitors of AMA1-RON; Towards Development of Antimalarial Drug Lead: Primary Screen. actives 0.2% (n = 360,000). AlphaScreen AMA1-biotinylated RON2 peptide binding. AID 720542, 2013. Potency, µM (titrated, usually from 58.2 µM), hits mostly inhibitors; active = well fitted inhibition curve with a large enough effect; inconclusive = small, poorly fitted or top-dose-only effect; inactive = no such curve, though single readings can be large or run the other way; also: nearly all actives have a fitted effect of over 45% in size
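AMA1 (3D7) with his tag at 25 nM final met compounds first, then biotinylated RON2 peptide at 25 nM; detection used donor plus acceptor beads, 10 µg/mL apiece, read by AlphaScreen after 30 min at room temperature.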
Cycloheximide cs: Cycloheximide Counterscreen for Small Molecule Inhibitors of Shiga Toxin. max response, %. cell reporter, cycloheximide protein synthesis inhibition counterscreen. actives 12% (n = 300,000); in the data active = max response mostly above about 13%, no sharp cut-off; inactive = mostly below about 14%; also: read at 38.3 µM for the half of the compounds with a filed dose
Shiga toxin inh: A qHTS for Small Molecule Inhibitors of Shiga Toxin; Vero cells, Shiga toxin protein synthesis inhibition reporter; AID 2315, 2010; actives 9.2% (n = 290,000); inhibition, % at 38.7 µM; in the data active = inhibition mostly above about 28%, no sharp cut-off; inactive = mostly below about 43%
Of the large screens only hits and unclear results are named; the others gave an inactive call.

CCNC(=O)c1ccc(CSc2nc3ccccc3s2)cc1	Lassa entry inh inconclusive
CCC1CCCCN1C(=O)COC(=O)c1n[nH]c2ccccc12 (centres undefined)	Cycloheximide cs 19
Cc1ccc(S(C)(=O)=O)cc1C(=O)OCC(=O)N(Cc1ccccc1)Cc1ccccc1	none (no result: Lassa entry inh, MARV entry inh, Cycloheximide cs, Shiga toxin inh)
COc1ccc2cc(CN(C)C(=O)CN3C(=O)NC4(CCCC4)C3=O)ccc2c1	none (no result: Lassa entry inh, MARV entry inh, Cycloheximide cs, Shiga toxin inh)
CC1(C)Cc2nc3nc(SCC(=O)Nc4ccccc4)nc(N)c3cc2CO1	Lassa entry inh inconclusive, MARV entry inh inconclusive
O=C(Nc1ccc2c(c1)OCCO2)C1CCN(C(=O)c2ccc(Br)cc2)CC1	Cycloheximide cs 18
CCN(CC)c1ccc2cc(-c3nnc(-c4ccncc4)o3)c(=O)oc2c1	Shiga toxin inh active
Cc1cc(/C=C2/C(=N)N3C(c4ccccc4)=CSC3=NC2=O)c(C)n1-c1ccc(Cl)cc1	none (no result: Cycloheximide cs, Shiga toxin inh)
Cc1cc(C)c(NC(=O)COC(=O)c2nc3nccc(C)n3n2)c(Cl)c1	none (no result: Lassa entry inh, MARV entry inh, Cycloheximide cs, Shiga toxin inh)
O=C(NC12CC3CC(CC(C3)C1)C2)c1ccccc1O	none
Cc1cccc(OCc2nc(CC(=O)Nc3ccc(C)c(C)c3)cs2)c1	none (no result: AMA1-RON2 inh, Cycloheximide cs, Shiga toxin inh)
CCSc1nnc(NC(=O)CCn2c(=O)oc3ccccc32)s1	none (no result: Lassa entry inh, MARV entry inh)
O=C(Nc1nnc(C2CC2)s1)C1Cc2ccccc2CN1S(=O)(=O)c1ccccc1F (centres undefined)	Cycloheximide cs 41
CC(=O)Nc1ccc(C=C(C#N)c2ccc(C)cc2)cc1	none (no result: Lassa entry inh, MARV entry inh, Cycloheximide cs, Shiga toxin inh)
O=C(/C=C/c1ccco1)Oc1cccc2cccnc12	MARV entry inh inconclusive
Nc1nc(-c2ccc(-c3ccccc3)cc2)cs1	MARV entry inh inconclusive, Cycloheximide cs 62.0, Shiga toxin inh 151.2
COc1ccc(-c2ccc(SCc3cccnc3)nn2)cc1OC	Cycloheximide cs 19 (no result: Lassa entry inh, MARV entry inh)
N#C/C(=C\c1ccc2c(c1)OCCO2)C(=O)Nc1nccs1	Shiga toxin inh 94 (no result: Lassa entry inh)
Cc1noc(C(F)(F)F)c1C(=O)NNC(=O)c1ccccc1	none
C=CCOc1ccc(/C(O)=C2\C(=O)C(=O)N(CCN(C)C)C2c2cccs2)cc1 (centres undefined)	Shiga toxin inh 62
NC(N)=NS(=O)(=O)c1ccc(NC(=S)NC(=O)c2ccc(Br)cc2)cc1	none (no result: Lassa entry inh, MARV entry inh)
Cc1ccsc1/C=N/N1CCN(c2ccccc2)CC1	Lassa entry inh inconclusive, Cycloheximide cs 71, Shiga toxin inh 60
CC(=O)c1c(C)[nH]c(C(=O)Nc2ccc(Cl)cc2)c1C	Lassa entry inh inconclusive, MARV entry inh inconclusive, Cycloheximide cs 41, Shiga toxin inh 62
CCc1ccccc1NC(=O)CCc1nc(-c2cccs2)no1	Shiga toxin inh 48
COCCOC(=O)c1[nH]c2c(c1C)C(=O)CC(c1cc(OC)c(OC)c(OC)c1)C2 (centres undefined)	Lassa entry inh inconclusive, MARV entry inh 10µM
O=C(CSc1nnc(C2COc3ccccc3O2)o1)N1CCCCC1 (centres undefined)	none (no result: Lassa entry inh, MARV entry inh)
O=C(Cc1ccccc1)N/N=C/c1ccc[nH]1	none (no result: Lassa entry inh, MARV entry inh)
CCCCNS(=O)(=O)c1cccc(NC(=O)[C@@H]2O[C@H](CO)[C@@H](O)[C@H]2O)c1	none (no result: Lassa entry inh, MARV entry inh, Cycloheximide cs, Shiga toxin inh)
COc1ccc(C2=NN3C(C2)c2ccccc2OC32C(=O)N(C)c3ccccc32)cc1 (centres undefined)	Lassa entry inh inconclusive, MARV entry inh inconclusive, Cycloheximide cs 62, Shiga toxin inh 109
O=C(CNCCc1ccccc1)Nc1ccc(C(=O)N2CCCCC2)cc1	Cycloheximide cs 28
CCc1nc(C)cn1S(=O)(=O)c1ccc(Cl)c(Cl)c1OC	MARV entry inh inconclusive (no result: AMA1-RON2 inh, Cycloheximide cs, Shiga toxin inh)
CCCCn1cnc2c(sc3nc4c(cc32)CSC(C)(C)C4)c1=O	Cycloheximide cs 78, Shiga toxin inh 55
CC(C)c1ccc(OCc2ccc(C(=O)N3CCCC3)o2)cc1	Cycloheximide cs 111, Shiga toxin inh 155
Cc1ccc(-c2nc3ccc(C(=O)O)cc3nc2-c2ccc(C)cc2)cc1	none
O=C(CSc1nnc(C2COc3ccccc3O2)o1)NC1CCCCC1 (centres undefined)	Cycloheximide cs 20 (no result: Lassa entry inh, MARV entry inh)
CCOC(=O)c1c(NC(C)=O)sc2c(OCC(O)CN(CC)CC)c(Br)ccc12 (centres undefined)	Lassa entry inh 2.51µM, MARV entry inh 11.2µM
CCOc1ccc(CCNC(=O)CCCc2nnc3n(CC)c(=O)c4sccc4n23)cc1OCC	none (no result: AMA1-RON2 inh, Cycloheximide cs, Shiga toxin inh)
COc1cc(O)c2c(=O)c(-c3ccc(O[C@@H]4O[C@H](CO)[C@@H](O)[C@H](O)[C@H]4O)cc3)coc2c1	Lassa entry inh inconclusive, MARV entry inh 10µM, Cycloheximide cs 39, Shiga toxin inh 111
CCOC(=O)C1CCN(c2ncnc3c2[nH]c2cccc(OC)c23)CC1	none
Cc1cccc(-c2nc3cc(NC(=O)C4CCCO4)ccc3o2)c1 (centres undefined)	Lassa entry inh 7.9µM, MARV entry inh 7.1µM, Cycloheximide cs 67, Shiga toxin inh active
Cc1ccc(NC(=O)c2cccnc2)cc1C	MARV entry inh inconclusive, Cycloheximide cs 19 (no result: Shiga toxin inh)
C/C(=N\NC(=O)c1ccccc1)c1c(O)n(Cc2ccccc2)c(=O)[nH]c1=O	MARV entry inh inconclusive, Cycloheximide cs 52, Shiga toxin inh 101
COc1cc(C(=O)NCC(=O)Nc2ccc(F)c(F)c2)ccc1OCC(=O)N1CCOCC1	none (no result: Cycloheximide cs, Shiga toxin inh)
CCOC(=O)C1(Cc2ccccc2)CCCN(Cc2cnn(CC)c2)C1 (centres undefined)	none (no result: Lassa entry inh, MARV entry inh)
COc1cccc(CNc2ccc(F)c([N+](=O)[O-])c2)c1O	MARV entry inh inconclusive, Cycloheximide cs 30, Shiga toxin inh 47
CC(C)(C)C(=O)Nc1ccc2nc(SCCOc3ccccc3Cl)sc2c1	Lassa entry inh inconclusive (no result: AMA1-RON2 inh, Cycloheximide cs, Shiga toxin inh)
CCOc1ccccc1Nc1nc(-c2sc(NC(=O)c3ccc([N+](=O)[O-])cc3)nc2C)cs1	none (no result: Lassa entry inh, MARV entry inh, AMA1-RON2 inh)
CCOP(=O)(CCP(=O)(OCC)OCC)OCC.C[CH2][Sn]([Cl])([Cl])[CH2]C	Lassa entry inh 12.6µM, MARV entry inh inconclusive (no result: Cycloheximide cs, Shiga toxin inh)
Cc1ccc(C(=O)Nc2c(C(=O)NCc3ccc(Cl)cc3)sc3nc(C)cc(C)c23)cc1	none (no result: AMA1-RON2 inh, Cycloheximide cs, Shiga toxin inh)
Cc1ccc2scc(N3CCc4ccccc4C3)c(=O)c2c1	none (no result: MARV entry inh, AMA1-RON2 inh, Cycloheximide cs, Shiga toxin inh)
COc1cccc(/C=C/C(=O)NCCc2ccc3c(c2)OCCO3)c1	none
Cn1c(=O)oc2cc(S(=O)(=O)NCCC(=O)Nc3ccc(F)c(Cl)c3)ccc21	none (no result: AMA1-RON2 inh, Cycloheximide cs, Shiga toxin inh)
O=C(COc1ccccc1-c1nc(-c2ccccc2)no1)Nc1cccc([N+](=O)[O-])c1	none (no result: AMA1-RON2 inh, Cycloheximide cs, Shiga toxin inh)
O=C(Nc1cccnc1Cl)c1cccc(F)c1	none (no result: Lassa entry inh, MARV entry inh, AMA1-RON2 inh)
